In the library only some 6.6% were active in any assay of this set; here they are far more common.
Autofluor counter = compound fluorescence in toxin protease inhibitor counterscreen; fluorescence intensity (no concentration beside the values); hit rate 3.1% among 360,000; compound autofluorescence counterscreen, microsphere flow cytometry; stronger effect = higher value; in the data active = fluorescence intensity above about 16000; inconclusive = no clear call, values can overlap the other calls
Mtb FBA inh = inhibitors of M. tuberculosis fructose-bisphosphate aldolase; purified M. tuberculosis FBA, fluorescence read-out; hit rate 2.3% among 360,000; inhibition, % at 1 µM; AID 588726; in the data active = inhibition above about 27%;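 note: 0% = vehicle and 100% = reference inhibitor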
Target sequence (P9WQA3 whole entry, looked up): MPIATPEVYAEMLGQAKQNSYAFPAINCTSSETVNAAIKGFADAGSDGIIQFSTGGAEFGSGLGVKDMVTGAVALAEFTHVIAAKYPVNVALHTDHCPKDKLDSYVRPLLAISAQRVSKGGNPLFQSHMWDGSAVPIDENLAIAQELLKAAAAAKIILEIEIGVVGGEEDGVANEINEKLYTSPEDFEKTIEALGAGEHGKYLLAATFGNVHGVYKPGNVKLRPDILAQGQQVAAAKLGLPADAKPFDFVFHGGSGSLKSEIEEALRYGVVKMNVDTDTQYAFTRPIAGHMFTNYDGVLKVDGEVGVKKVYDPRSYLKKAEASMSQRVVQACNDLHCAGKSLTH
BoNT-A LC inh2 = blocks Botulinum neurotoxin A light chain protease; inhibition, % at 10 µM; multiplex microsphere protease substrate cleavage, flow cytometry; hit rate 0.17% among 360,000; AID 588499; note: plate controls were buffer without enzyme for full effect and enzyme alone for no effect
BoNT F protease = BoNT F light chain protease inhibition. Multiplex microsphere protease cleavage assay, flow cytometry. inhibition, % at 10 µM. hit rate 0.22% among 360,000; in the data active = inhibition above about 35%, passing the limit was not always enough; inconclusive = no clear call, values can overlap the other calls; note: plate controls were buffer without enzyme for full effect and enzyme alone for no effect
Anthrax LF inh2 = anthrax lethal factor protease inhibition; P15917; multiplex microsphere protease cleavage assay, LF; inhibition, % at 10 µM; hit rate 0.12% among 360,000; AID 588501; note: plate controls were buffer without enzyme for full effect and enzyme alone for no effect
GDH-TPI inh = inhibits GDH-TPI coupling enzymes, artifact for Mtb FBA screen | GDH-TPI coupled enzyme counterscreen, NADH absorbance | inhibition, % at 4.8 µM | hit rate 1.2% among 360,000; in the data active = inhibition above about 30%;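 note: 0% = DMSO wells and 100% = wells lacking the enzyme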
* marks the source's active call; other numbers are inactive results; ? = inconclusive; nt = not tested or not shown; ! = not active in a repeat. Cut-off read from the data, not from the text of the source, unless noted: active = inhibition above about 30%; inconclusive = no clear call, values can overlap the other calls; inactive = below that.

SMILES	Autofluor counter	Mtb FBA inh	BoNT-A LC inh2	BoNT F protease	Anthrax LF inh2	GDH-TPI inh
COc1cc(/C=C2\SC(=O)NC2=O)ccc1Oc1cnccn1	2000	-2	0	-4	-3	36*
O=C(NCC1CC1)C1(C(F)(F)F)C/C(=C\Cc2ccccc2)CCCO1 (configuration not stated)	2803	-2	0	1	-3	2
COc1ccc(CN2C(=O)CCC2(C)C(=O)NCc2cccnc2)c(OC)c1 (configuration not stated)	22905*	6	?	-2	1	-16
Cn1c(=O)c(-c2ccccc2)c(O)c2ccccc21	2045	13	0	-1	-1	12
COCCCN1C(=O)C(CC(=O)NC(c2ccccc2)c2ccccc2)CC(C(=O)N2CCOCC2)=C1C (configuration not stated)	3849	-1	0	-4	-1	0
CNc1ncnc(Sc2ccc(Cl)cc2)c1[N+](=O)[O-]	4519	-2	-8	-51	-18	2
O=C(NC1CC1)C1CCN(c2ncccn2)CC1	4550	8	0	6	2	2
Cc1ccc(CSCCNC(=O)c2ccc(Cl)c(S(=O)(=O)N3CCOCC3)c2)cc1	20110*	4	1	-2	-2	4
COC(=O)[C@H](CC(C)C)NC(=O)NC1CCCc2ccccc21 (some centres not stated)	2303	-1	0	-9	-2	7
COc1ccc(NC(=O)c2cccnc2)c(OC)c1	20616*	1	?	2	-1	-5
CCCCn1c(O)c(/C=N/N2CCOCC2)c(=O)[nH]c1=S	3231	3	3	?	-7	37*
Cc1ccc(N2C(=O)C3ON(c4ccccc4)C(c4ccncc4)C3C2=O)cc1 (configuration not stated)	20770*	-2	0	0	0	-11
CCOc1ccc(NC(=O)CC2C(=O)N(c3ccccc3)C(=O)N2Cc2ccccn2)cc1 (configuration not stated)	22858*	-2	?	5	-1	-3
c1ccc(-n2cnc3cc(NCc4cccs4)ccc32)cc1	23254*	2	?	-7	-3	12
CN(C)N1C(N)=C(C#N)C(c2ccsc2)C2=C1CCCC2=O (configuration not stated)	2258	-1	0	-7	-2	4
COc1ccc(NC(=O)C2CCCCN2S(=O)(=O)c2ccccc2)cc1S(=O)(=O)N1CCOCC1 (configuration not stated)	3468	0	-1	-12	-2	5
Cc1ccccc1C(=O)NNC(=O)/C=C\C(=O)O	4008	3	-1	-2	-4	5
COc1cc(/C=N/NC(=O)c2cc[n+]([O-])cc2)cc(OC)c1OC	3591	-3	-3	-16	-8	39*
COc1cccc(CNCCNC(=O)c2nonc2N)c1	24154*	4	-5	-9	-3	4
CC(=O)Nc1ccc(NC(=O)C2CCCN2/C=C/C(=O)C(F)(F)F)cc1 (configuration not stated)	4248	-1	0	-3	0	12
Cn1ncc2c(N3CCN(c4ccccc4F)CC3)ncnc21	16585*	0	?	3	3	12
CCOC(=O)c1c(N)sc(C(=O)N(C)C)c1CN1CCOCC1	20070*	-6	0	1	0	-12
Cc1ccc(-c2nc(CCNC(=O)c3ccco3)cs2)cc1	6562	1	-3	-15	-6	-11
O=C(Nc1oc2ccccc2c(=O)c1-c1ccccc1)c1ccco1	3898	-2	-1	-4	-3	19
Cc1cc(C(=O)Nc2ccc(F)c(Cl)c2)on1	2851	-1	0	-8	6	4
SMILES	Autofluor counter	Mtb FBA inh	BoNT-A LC inh2	BoNT F protease	Anthrax LF inh2	GDH-TPI inh
O=C1C2C3C=CC(C3)C2C(=O)N1CNc1ccccc1 (configuration not stated)	2636	0	0	-6	1	-3
O=C(COC(=O)c1cccs1)NCCN1C(=O)CSC1=O	3821	1	0	-29	1	7
O=C(CCN1C(=O)S/C(=C\c2ccccc2)C1=O)Nc1ccc(O)cc1C(=O)O	5585	-2	0	5	-4	38*
Cc1ccc(C)c(NC(=O)C2CCC(C)(C(=O)O)C2(C)C)c1 (configuration not stated)	24078*	3	-4	-6	-1	10
Cc1cnc(C(=O)Nc2ccc3c(c2)CCC3)cn1	3505	-9	2	1	2	11
Cc1ccc(S(=O)(=O)CC(C)(O)C(=O)Nc2cccc(C(F)(F)F)c2)cc1 (configuration not stated)	7746	3	1	6	0	-3
Cc1cccc(-c2cc(C(=O)NCc3ccccn3)c3ccccc3n2)c1	2430	14	0	1	0	8
COc1ccc(-c2nc3ccccc3nc2-c2ccc(OC)cc2)cc1	4173	10	8	?	-7	22
Cc1cc(-c2ccccc2)c2ccc(NC(=O)C(C)(C)C)nc2n1	3503	14	2	-5	-4	46*
COc1ccccc1/C=N/NC(=O)c1cc2c(OC)c(OC)ccc2[nH]1	4130	-2	-2	-12	5	34*
CCn1c(NCc2ccccn2)nc2c1c(=O)n(C)c(=O)n2C	16824*	-2	-1	-1	1	-4
COC(=O)Nc1ccc(S(=O)(=O)Nc2cccc3ccccc23)cc1	21995*	-2	?	0	-9	4
Cc1c(CC(=O)N[C@H](C(=O)O)C(C)C)c(=O)oc2cc3c(cc12)CCC(C)(C)O3	3583	153*	-1	10	8	23
COc1ccc(Cc2noc(=O)[nH]2)cc1	4068	-2	-1	-1	-4	5
O=C(NCc1ccc(Cl)cc1)c1ccc(Cn2cc(C(F)(F)F)ccc2=O)cc1	4551	1	0	4	-2	10
CCCNC(=O)C1(C)CCCN(Cc2ccc(-c3ccccc3)o2)C1 (configuration not stated)	3310	2	0	-5	-1	0
COc1cc(/C=C/C=C2/CC/C(=C/C=C/c3ccc(O)c(OC)c3)C2=O)ccc1O	3836	2	39*	-4	34*	23
CCC(C)n1c(NC(=O)c2ccccc2)c(C#N)c2nc3ccccc3nc21 (configuration not stated)	7113	18	27	13	16	16
Cc1cc(=O)[nH]c(N2CCc3ccccc3C2)n1	25748*	-1	-5	-5	1	3
O=C(COC(=O)/C=C/c1cccc(F)c1)Nc1cccc(S(=O)(=O)NC2=NCCCCC2)c1	nt	1	nt	nt	nt	3
O=C1C(Cc2ccc3[nH]ccc3c2)NC(=S)N1c1ccccc1 (configuration not stated)	3399	-1	?	?	-13	1
CCc1nn2c(N)c(/C=C3\C=Nc4ccccc43)c(=O)nc2s1	10446	3	2	12	6	33*!
